Experiment: E. coli acrAB mutant growth effects, primary screen, E. coli filamentation inducers, strain DRC39, OD650, 24 h (AID 1178);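 further: growth measured as culture turbidity by optical density at 650 nm; test concentration not given here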
Details: higher = more signal, called active from +8 up or from −8 down

z-score, inactive:
O=C(O)[C@@H]1[C@@H]2C(=O)N(c3ccccc3)C(=O)[C@@H]2C[C@@H]1Sc1ccccc1 -0.719, CCOC(=O)C1=CC[C@@H](c2ccccc2F)N(S(=O)(=O)c2ccc(C)cc2)[C@H]1c1ccccc1 -0.308, C=CCN1Cc2ccccc2[C@@H]2OC(c3ccc(OCCCO)cc3)=N[C@]2(CC=C)C1=O 0.997, O=C(NCCN1CCOCC1)[C@@H]1c2ccccc2C(=O)N(C2Cc3ccccc3C2)[C@H]1c1ccc(CO)cc1 0.638, C=CCC(OC(C)=O)[C@@H]1[C@@H](N(Cc2cccc3ccccc23)C(=O)Cc2ccc(OC)cc2)c2cc(OCCCO)ccc2N1C(=O)c1ccc(-c2ccccc2)cc1 (stereo partly specified) 0.144, CC(C)[Si](C#CCCCC#N)(O[C@H](c1ccccc1)c1cn(Cc2ccccc2)nn1)C(C)C -0.25, NCCCCCCNC(=O)[C@@H]1C[C@@H]2C(=O)N[C@@H](CCCCN)C(=O)N2[C@@H]1c1ccc(O)cc1 -0.273, CCN(CC)c1ccc(N2CC=CC34O[C@@H]5/C=C\CCCOC(=O)C5[C@H]3C(=O)N(C(C)CO)[C@@H]4C2=O)cc1 (stereo partly specified) 1.9, CC(C)N1C(=O)C[C@@](C(=O)O)(c2ccc([N+](=O)[O-])cc2)[C@H]1c1ccc(CO)cc1 0.732, CN(C)C(=O)[C@@]1(Cc2ccccc2)N=C(c2ccc(OCCCO)cc2)O[C@H]1c1ccccc1 0.0862, Cc1ccc(S[C@]2(C(=O)NC(C)C)CC(=O)N(Cc3cc(C(F)(F)F)cc(C(F)(F)F)c3)[C@@H]2c2ccc(CO)cc2)cc1 -0.0813, COCC(=C=CC[C@H](O)c1ccc(CO)o1)CCO -0.401, CCCCCN1CC=CC23O[C@@H]4/C=C\CCCOC(=O)C4[C@H]2C(=O)N(C(C)CO)[C@@H]3C1=O (stereo partly specified) 1.25, COc1ccc([Si](C)(C)[C@@H]2[C@@H](CCO)O[C@]3(C(=O)N(Cc4cccc(NC(=O)[C@H](C)O)c4)c4ccccc43)[C@H]2C)cc1 0.0065, Cc1ccc(S[C@]2(C(=O)NCc3ccccc3)CC(=O)N(C3CCCCC3)[C@@H]2c2ccc(CO)cc2I)cc1 0.509, CC(C)c1ccc(NN2C(C(O)c3ccc(F)cc3)C=CC3C(=O)N(c4ccccc4)C(=O)C32)cc1 (stereo unspecified) -0.159, COC(=O)[C@@]1(Cc2ccccc2)[C@H]2c3cc(C(=O)N4CCCC4)n(CCc4ccccn4)c3C[C@H]2CN1C(=O)c1ccccc1 -0.413, CCCN1C(=O)[C@]2(Cc3ccccc31)N=C(c1ccc(OCCCO)cc1)O[C@@H]2c1ccccc1 1.15, O=C1[C@H]2C=C(I)[C@H](C[C@@H]2OCCOCCO)[C@@]12CO2 -0.331, CCCCCCc1nc(Cc2cc(OC)c(OC)c(OC)c2)cc2c1[Si](C(C)C)(C(C)C)OC2 -0.284, COC(=O)C(CC#Cc1ccc2c(c1)[C@]1(C(=O)N2)[C@H](c2ccc(O)cc2)N2[C@H](c3ccccc3)[C@H](c3ccccc3)OC(=O)[C@H]2[C@@H]1C(=O)NC[C@H](O)c1ccccc1)C(=O)OC 0.062, COCCOC(=O)N1C(=O)[C@@]2(c3cc(C#CC4=CCCCC4)ccc31)[C@H](c1ccccc1OCCO)N1[C@H](c3ccccc3)[C@H](c3ccccc3)OC(=O)[C@H]1[C@@H]2C(=O)N1CCN(c2ncccn2)CC1 0.259, O[C@@H](Cc1ccccc1)[C@@H](/C=C/C1CC1)N(CC#Cc1ccccc1)Cc1ccccc1Br -0.419, COc1cc2c(cc1O)C=[N+](Cc1sc3ccccc3c1Cl)CC2 0.81, COc1ccc(C#Cc2ccc3c(c2)[C@]2(C(=O)N3)[C@H](C(=O)O)[C@H]3C(=O)O[C@H](c4ccccc4)[C@H](c4ccccc4)N3[C@@H]2c2ccc(O)cc2)cc1 -0.0897, Cn1cccc1C(O)C1C=CC2C(=O)N(c3ccccc3)C(=O)C2N1Nc1ccccc1 (stereo unspecified) 0.312, Cc1ccc(F)cc1S(=O)(=O)N[C@@H]1CCN(Cc2ccc(Br)cc2)C1 1.13, CC1CC/C=C\[C@H]2OC34C=CCN(Cc5ccccc5)C(=O)[C@H]3N(C(CO)C(C)C)C(=O)[C@@H]4C2C(=O)O1 (stereo partly specified) 0.426, CCOC(=O)C1=C[C@@H](C(C)C)N(S(=O)(=O)c2ccc(C)cc2)[C@H]1c1ccc(C(F)(F)F)cc1 -0.227, COCCCNC(=O)[C@@]1(Sc2ccc(C)cc2)CC(=O)N(C2Cc3ccccc3C2)[C@@H]1c1ccc(CO)cc1 0.897, C[N+](C)(C)CCCC[C@@H]1NC(=O)[C@@H]2C[C@H](C(=O)NCCCCCCN)[C@H](c3cccc(OCCO)c3)N2C1=O 0.342, C=CCC(OC(C)=O)[C@@H]1[C@@H](N(Cc2ccc(-c3ccccc3)cc2)C(=O)c2ccc(-c3ccccc3)cc2)c2cc(OCCCO)ccc2N1C(=O)c1ccc2ccccc2c1 (stereo partly specified) -0.91, CC1CC/C=C\[C@H]2OC34C=CCN(C(C)C)C(=O)[C@H]3N(CCO)C(=O)[C@@H]4C2C(=O)O1 (stereo partly specified) 0.764, CCCNC(=O)[C@@H]1c2ccccc2C(=O)N(Cc2ccc(OC(F)(F)F)cc2)[C@H]1c1ccc(CO)cc1 0.659, CC(C)NC(=O)[C@@]1(C)c2ccccc2C(=O)N(Cc2ccc(OC(F)(F)F)cc2)[C@H]1c1ccc(CO)cc1 -0.048, COc1ccc(CCNC(=O)[C@@]2(Cc3ccccc3I)c3ccccc3C(=O)N(C3CCCCC3)[C@H]2c2ccc(CO)cc2)cc1 0.314

Source: PubChem BioAssay
